Inconclusive results are not listed. The source made the active and inactive calls. The call rests on the fitted dose curve; in most records, active means well fitted cell-killing curve with a large enough effect in the repeat runs; inconclusive means weak or mixed curves, or effect the other way; inactive means flat fitted curve, though single readings scatter.
Experiment: qHTS assay to identify small molecule antagonists of the constitutive androstane receptor (CAR) signaling pathway - cell viability counter screen (AID 1224837); further: nearly all actives have a fitted effect of over 45% in size
Settings: HepG2-CYP2B6-hCAR viability, CellTiter-Fluor, 23 h, co-treated with 50 nM CITCO; series mostly up to 92.4 µM
Description: National Center for Advancing Translational Sciences [NCATS]
NIH Chemical Genomics Center [NCGC]
U.S. Environmental Protection Agency [EPA]
National Institutes of Environmental Health Sciences [NIEHS]
National Toxicology Program [NTP]
U.S. Food and Drug Administration [FDA]
The constitutive androstane receptor (CAR) is a nuclear receptor which regulates multiple drug metabolizing enzymes (DMEs) and transporters. Activating CAR will generally increase the transcription and subsequent translation of CYP2B6 and CYP3A4. These two DMEs represent about 50% of the drug metabolizing potential in the body. When CAR is deactivated, the metabolizing potential in the body will decrease, subsequently increasing the toxicity in the body or lowering the therapeutic potential of a pro-drug. Recently, there have also been studies performed indicating CARs role in energy metabolism and cancer therapy. Therefore, inhibiting CARs activity could have a potential effect on diabetes and cancer. Identifying environmental toxins and compounds which modulate CAR, through the use of the Tox21 10K compound collection, will be an important step in determining the toxicity and potential therapeutic effects these factors will have on the human body. To differentiate true CAR antagonists from cytotoxic substances, the assay is multiplexed with a cell viability assay.
Tox21 Assay Protocol Summary:
A double-stable (hCAR and CYP2B6-2.2kb) transfected cell line, derived from human hepatoma (HepG2) cells, was utilized for the duration of the quantitative high-throughput screens. The HepG2-CYP2B6-hCAR cells were dispensed at 2500 cells/4 uL/well in 1536-well white solid bottom plates using a Multidrop Combi. After the assay plates were incubated at 37 C/5% CO2 for 4 hrs, 23 nL of compounds at 15 concentrations (from 5-48 columns) or positive control (from 1 to 4 columns) were transferred to the assay plates using a Pintool station. One uL of CITCO (final concentration = 50 nM) was added, using a Flying Reagent Dispenser, inside each well. After a 23 hr incubation period at 37 C/5% CO2, 1 uL of CellTiter-Fluor reagent was added into each well of the assay plates using a Flying Reagent Dispenser. The fluorescence intensity in the plates was then measured using a ViewLux plate reader.
On the % scale 0 is the no-effect control and ±100 the full control effect.

SMILES | outcome | activity change, negative = cytotoxicity
CN(C)CCC[C@@]1(c2ccc(F)cc2)OCc2cc(C#N)ccc21 | inactive | –
CC(=O)c1ccc(O)c(C(N)=O)c1 | inactive | –
CC(C)OC(=O)C(C(=O)OC(C)C)=C1SC=CS1 | inactive | –
N=C(N)N1CCc2ccccc2C1 | – | 1.11% [at 8.39 µM] (inactive)
CCCCCCCCCCCCCCCC(=O)OC | – | -4.04% [at 19 µM] (inactive)
O=C1Nc2ccccc2C1=O | inactive | –
CN1CCN(C(=O)C2CCCCC2)CC1 | inactive | –
Cc1nnc(C(=O)NC(C)(C)c2nc(C(=O)NCc3ccc(F)cc3)c(O)c(=O)n2C)o1 | inactive | –
Cc1cc2c(cc1CC(=O)c1sccc1S(=O)(=O)Nc1onc(C)c1Cl)OCO2 | inactive | –
CC1(C)S[C@@H]2[C@H](NC(=O)Cc3ccccc3)C(=O)N2[C@H]1C(=O)O (tested in a mixture with another compound) | inactive | –
Cc1ccc(Br)cc1 | inactive | –
CC(=O)OC1CCC(C(C)(C)C)CC1 (stereo not given) | inactive | –
C=C(C)C(=O)OCCCC | inactive | –
C[C@@H]1NC(=O)[C@@H](N)CNC(=O)[C@H](C2CCNC(N)=N2)NC(=O)/C(=C/NC(N)=O)NC(=O)[C@H](CNC(=O)C[C@@H](N)CCCN)NC1=O (stereo not given in full) | – | 0.72% [at 0.349 µM] (inactive)
Cc1cc(C)c(C)c(C)c1 | inactive | –
CC(C)(O)c1ccc(C(C)(C)O)cc1 | inactive | –
Cc1cc(O)c(Cl)cc1C | inactive | –
CN(C)CCc1c[nH]c2ccc(CS(=O)(=O)N3CCCC3)cc12 | inactive | –
O=C(c1ccccc1)c1cccc(O)c1 | inactive | –
CCCCCCCCCCCCCC(=O)OCC | inactive | –

SMILES | outcome | activity change, negative = cytotoxicity
CCOC(=O)CN1CCCC1=O | inactive | –
CCCCCCCCCCCBr | inactive | –
NNC(=O)OCc1ccccc1 | inactive | –
CCCc1ccc(O)c(OC)c1 | inactive | –
N#Cc1ccccc1C#N | inactive | –
COc1cnc(NS(=O)(=O)c2ccc(N)cc2)nc1 | inactive | –
Cc1ccc(N)nc1 | inactive | –
CC(C)(C)C(=O)NCCCC(=O)O | inactive | –
C=CCON/C(CCC)=C1\C(=O)CC(C)(C)C(C(=O)OC)=C1O | inactive | –
CCCCCCC(=O)c1ccccc1 | inactive | –
CCCCN1C(=O)c2ccccc2C1=O | inactive | –
Nc1ccc(C(=O)NCC(=O)O)cc1 | inactive | –
CCc1ccc(CC)cc1 | inactive | –
CCCCCCCCC1CO1 (stereo not given) | inactive | –
COc1ccc2cc(CCC(C)=O)ccc2c1 | inactive | –
COc1ccc(Cl)cc1C | inactive | –
CCOC(=O)CC(C(C)=O)C(C)=O | inactive | –
CC(C)(C)OC=O | inactive | –
C=CCCCCCCCCOC(C)=O | inactive | –
C[C@@H]1CCC[C@H](C)N1CCCC(O)(c1ccccc1)c1ccccn1 (stereo not given in full) | inactive | –

Source: PubChem BioAssay (Tox21)
